In the library only some 1.8% were active in any assay of this set; here they are far more common.
MIN6 prolif-1 – inducers of beta-cell replication in MIN6 cells; MIN6 cells proliferation, ATPlite luminescence, 48 h; cells starved in 0.2% serum; 100% = growth in 10% serum; proliferation, % at 10 µM; hit rate 0.29% among 330,000;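 active means compounds whose signal lies at least 3.5 SD above the mean of all wells on their plate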;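 further: 0% = DMSO-treated cells in low-serum medium and 100% = 10% serum control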
VLA-4 inh – inhibition in a human VLA-4 binding assay; hit rate 0.2% among 330,000; inhibition, % (about 7 µM as worked out from the volumes in the protocol); VLA-4 expressing cells, ligand binding flow cytometry; P13612; in the data active means inhibition above about 50%
NRP1-CendR mod – modulators of CendR peptide binding to human neuropilin-1; FAM-RPARPAR peptide binding to NRP-1, fluorescence polarization; inhibition, % at 25 µM; hit rate 0.85% among 360,000; AID 602438;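 active means inhibition or corrected inhibition above about 18%, plus a signal ratio from 0.5 to 1.5, limit read from the data, passing the limit was not always enough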
A3A deaminase – human APOBEC3A DNA deaminase inhibition; P31941; inhibition, % at 20 µM; hit rate 0.41% among 330,000; recombinant A3A, FAM/TAMRA ssDNA deamination fluorescence; AID 493011;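 active means at least 40% inhibition at 20 µM here, with at most 30% in a related deaminase screen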;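 further: plate controls were A3A with DMSO for no effect and wells lacking A3A enzyme for full effect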
A3G deaminase – APOBEC3G (human) deaminase inhibition | Q9HC16 | recombinant A3G, ssDNA deamination FAM/TAMRA fluorescence | inhibition, % at 20 µM | hit rate 0.28% among 330,000 | AID 493012;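 active means inhibition of at least 40% at 20 µM, with no more than 30% in the related APOBEC3A deaminase screen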;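 further: plate controls were DMSO wells with A3G for no effect and wells lacking A3G enzyme for full effect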
MIN6 prolif-2 – MIN6 beta-cell replication induction, confirmed; shares compounds with MIN6 prolif-1; MIN6 beta-cell proliferation, ATPlite luminescence, 48 h; cells kept in 0.2% serum; scaled between 0.2% and 10% serum; proliferation increase, % at 50 µM; 920 tested, under 10 active; AID 463095;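 active means proliferation increase above 40% at any of the four tested concentrations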
VLA-4 allo CP – confirmation of allosteric modulators of human VLA-4 integrin. hit rate 2% among 1,300. inhibition, % at 6.7 µM. U937 cells, HUTS-21 LIBS mAb binding, flow cytometry; LDV ligand present at threefold Kd. AID 2813. shares compounds with VLA-4 inh; in the data active means inhibition above about 40%;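 further: 0% = ligand without compound and 100% = no ligand background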
* hit, by the source's call; · = no result shown.

SMILES	MIN6 prolif-1	VLA-4 inh	NRP1-CendR mod	A3A deaminase	A3G deaminase	others
CC(=O)c1ccc(OC(NC(=O)c2ccco2)C(Cl)(Cl)Cl)cc1 (stereo not drawn)	7.2*	12	-10	2	-2	MIN6 prolif-2=-1
O=C(NC1CCCCC1)N1Cc2cc(-c3ccccc3)ccc2-n2nncc2C1	·	·	9	·	·
O=C1C=CC(=O)C2C1C1(Cl)C(Cl)=C(Cl)C2(Cl)C1(Cl)Cl (stereo not drawn)	·	·	26*	·	·
O=C(O)c1cccc2c1NC(C(=O)O)C1CC(Sc3ccccc3[N+](=O)[O-])C(Cl)C21 (stereo not drawn)	·	13	14	·	·
Cc1cc(C(=O)N2CCC3(CC2)OCCO3)no1	-2	-15	8	-3	-9
CCCCC1(CN2CCCC2=O)C(=O)NC(=O)NC1=O	-4	8	23*	-5	-5
C[C@]12CC[C@H](O)CC1=CC(=O)C1C2CC[C@]2(C)C(=O)[C@H](O)CC12 (stereo partly drawn)	-2	-18	19*	1	9
CC(=O)OC1CC[C@]2(C#N)[C@H]3CC[C@]4(C)[C@H](C5C=CC(=O)O5)CCC4(O)C3CCC2(O)C1 (stereo partly drawn)	2	8	22*	-3	-8
C=CCn1c(O)c(C(CC)=NCc2ccco2)c(=O)[nH]c1=O	6.2*	-2	-3	-2	25	MIN6 prolif-2=0
CCC(=O)C(CCN1CCOCC1)(c1ccccc1)c1ccccc1	-1	8	0	-4	-4
COC(=O)C1=C(c2cccc(C#N)c2)C[C@@H]2CC[C@H]1N2C(=O)N1CCC(O)CC1	-2	8	25*	-2	-5
COC(=O)C1=C(c2ccc(OC)c(OC)c2)C[C@@H]2CC[C@H]1N2C(=O)N1CCOCC1	2	0	5	-1	0
COc1ccc(-c2cc(=O)c3c(OC)c(OC)c(OC)cc3o2)cc1	9.3*	-7	-11	6	0	MIN6 prolif-2=-2
CC(C)(C)C(=O)Nc1ccc(S(=O)(=O)N2CC3CC(C2)c2cccc(=O)n2C3)cc1 (stereo not drawn)	1	8	5	-2	-6
COc1cccc(-n2c(/C=C/c3ccccn3)nc3ccccc3c2=O)c1	8.5*	3	-4	2	10	MIN6 prolif-2=-6
Cc1ccccc1NC(=O)c1cc(-c2ccccc2)n(CCCN2CCOCC2)c1C	-2	-5	-4	2	1
N#Cc1ccc(CN2Cc3ccccc3-n3nncc3C2)cc1	·	·	1	·	·
COC(=O)C1=C(c2ccc(F)cc2F)C[C@@H]2CC[C@H]1N2C(=O)NCCNC(C)=O	3	3	-2	-2	-9
CN1CCN(c2nc3ccccc3o2)CC1	7.3*	0	-14	2	-1	MIN6 prolif-2=-2
CCCCc1cc(=O)oc2cc(OCC(=O)N3C[C@H]4C[C@@H](C3)c3cccc(=O)n3C4)c(Cl)cc12	-4	5	-10	-4	-8
Cc1oc(-c2ccc(F)cc2F)nc1CN1C[C@@H]2C[C@@H](C1)c1cccc(=O)n1C2	2	7	18	-2	-2
CC(C)(C)C(=O)O[C@H]1CC[C@@]2(C)C(=CC(=O)C3C2CC[C@]2(C)C(=O)[C@H](O)CC32)C1 (stereo partly drawn)	1	-1	-7	1	2
CC(=O)OC1CC(OC2C(O)CC(OC3C(O)CC(OC4CCC5(C)C(CCC6C5CCC5(C)C(C7=CC(=O)OC7)CCC65O)C4)OC3C)OC2C)OC(C)C1OC1OC(CO)C(O)C(O)C1O (stereo not drawn)	·	·	5	·	·
CN1CCC(O)(c2ccccc2)C2CCCC21 (stereo not drawn)	-3	41	2	-4	-3
O=S(=O)(c1cc(Cl)cc(Cl)c1)N1Cc2cc(-c3ccccc3)ccc2-n2nncc2C1	·	·	23*	·	·
CC/C(=N\NC(=O)c1ccccc1)c1c(O)n(C2CCCCC2)c(=O)[nH]c1=O	12*	17	-8	-4	-5	MIN6 prolif-2=-5
NS(=O)(=O)c1ccc(N=Cc2c(O)n(-c3ccccc3)c(=O)[nH]c2=O)cc1	8.2*	12	-13	2	-1	MIN6 prolif-2=3
Fc1cccc(F)c1-c1nc(-c2ccc(Cl)cc2)no1	1	-1	-7	1	2
CCN(CC)c1ccc(N=Cc2c(O)n(Cc3ccccc3)c(=O)[nH]c2=O)cc1	-5	-7	-49	-4	-5	VLA-4 allo CP=-22
